From PubChem BioAssay (NCI)
Several values for one entry are separate records, joined by “and”; a condition that tells them apart may be missing. Equal entries are not always repeated. About 79,000 compounds went through this panel and 15% of them were active in at least one assay; those are over-represented in the sample as a whole. More than one record can exist for a structure, and the calls need not agree. Activity calls are given as the source filed them. No stated cut-off is given here; in the data, active means growth inhibition above about 70%; inactive means the rest.

Columns and labels:
[1] = NCI Yeast Anticancer Drug Screen. Data for the rad52 strain (AID 147);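 further: 0% = growth of vehicle-treated control cultures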; settings: S. cerevisiae rad52 mutant growth inhibition, stronger effect = higher value
In short: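 Yeast strain carrying a DNA damage repair alteration was exposed to test compounds. Growth inhibition was measured relative to vehicle-treated controls.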

[2] = NCI Yeast Anticancer Drug Screen. Data for the wt1 strain (AID 149);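 further: 0% = growth of vehicle-treated wt1 cultures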; settings: S. cerevisiae wt1 strain (SPY 50644) growth inhibition, stronger effect = higher value
In short: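 Compounds are added to wt1 yeast cultures. Growth is then measured. Inhibition is expressed relative to vehicle-treated controls.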

[3] = NCI Yeast Anticancer Drug Screen. Data for the rad50EPP+ strain (AID 151);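 further: 0% = growth of vehicle-treated control cultures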; settings: S. cerevisiae rad50 mutant strain, stronger effect = higher value
In short: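 Yeast strain carrying rad50 alteration (rad50EPP+) exposed to compounds; growth inhibition measured relative to vehicle-treated controls.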

[4] = NCI Yeast Anticancer Drug Screen. Data for the mgt1 strain (AID 153); settings: S. cerevisiae mgt1 mutant growth inhibition, stronger effect = higher value
In short: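 Yeast mgt1 strain (DNA repair/cell-cycle alteration panel) exposed to compounds; growth inhibition measured relative to vehicle-treated controls.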

[5] = NCI Yeast Anticancer Drug Screen. Data for the rad50 strain (AID 155);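 further: 0% = growth of vehicle-only cultures of the same strain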; settings: S. cerevisiae rad50 strain growth inhibition, stronger effect = higher value
In short: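 Inhibition values express reduced yeast growth in compound-treated cultures relative to vehicle-treated controls.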

[6] = NCI Yeast Anticancer Drug Screen. Data for the mec2-1 strain (AID 157); settings: S. cerevisiae mec2-1 strain, stronger effect = higher value
In short: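 mec2-1 yeast strain, carrying an alteration in DNA damage repair or cell cycle control, was exposed to compounds; growth inhibition was measured relative to vehicle-treated controls.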

[7] = NCI Yeast Anticancer Drug Screen. Data for the rad14 strain (AID 159);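 further: 0% = growth of vehicle-treated control cultures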; settings: S. cerevisiae rad14 strain growth inhibition, stronger effect = higher value
In short: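 A mutant yeast strain defective in DNA damage repair is treated with compound; inhibition of its growth is scored against untreated, vehicle-exposed cultures.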

[8] = NCI Yeast Anticancer Drug Screen. Data for the sgs1 mgt1 strain (AID 161);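 further: 0% = growth of cultures given vehicle only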; settings: S. cerevisiae sgs1 mgt1 strain, stronger effect = higher value
In short: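 Compounds are added to genetically altered yeast, and growth is compared with cultures given vehicle alone to give percent inhibition.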

[9] = NCI Yeast Anticancer Drug Screen. Data for the CLN2oe strain (AID 163);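 further: 0% = growth of vehicle-only control cultures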; settings: S. cerevisiae CLN2oe strain, stronger effect = higher value
In short: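 Yeast cells carrying a defined cell-cycle control alteration were exposed to test compounds. Growth inhibition was scored against vehicle-treated control cultures.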

[10] = NCI Yeast Anticancer Drug Screen. Data for the cln2 rad14 strain (AID 165);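 further: 0% = growth equal to vehicle treated cultures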; settings: S. cerevisiae cln2 rad14 strain, stronger effect = higher value
In short: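 Yeast carrying cln2 and rad14 alterations (cell cycle control and DNA damage repair) were exposed to compounds. Growth inhibition was measured against vehicle-treated controls.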

[11] = NCI Yeast Anticancer Drug Screen. Data for the bub3 strain (AID 167); settings: S. cerevisiae bub3 mutant strain, stronger effect = higher value
In short: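 Steps: expose the mutant yeast strain to compound; grow alongside vehicle-treated cultures; measure growth; express inhibition against the vehicle cultures.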

[12] = NCI Yeast Anticancer Drug Screen. Data for the wt2 strain (AID 169);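 further: 0% = growth of vehicle-treated yeast cultures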; settings: S. cerevisiae wt2 strain growth inhibition, stronger effect = higher value
In short: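 Yeast cells were exposed to test compounds, and growth inhibition was measured relative to vehicle-treated controls.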

[13] = NCI Yeast Anticancer Drug Screen. Data for the mlh1 strain (AID 171);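 further: 0% = growth of vehicle-treated control cultures of the same strain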; settings: S. cerevisiae mlh1 strain growth inhibition, stronger effect = higher value
In short: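 Yeast carrying a defined genetic alteration in DNA damage repair or cell cycle control were exposed to test compounds. Growth inhibition was measured relative to vehicle-treated controls.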

[14] = NCI Yeast Anticancer Drug Screen. Data for the sgs1 strain (AID 173);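 further: 0% = growth of vehicle-only control cultures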; settings: S. cerevisiae sgs1 mutant, stronger effect = higher value
In short: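 Yeast mutant strains carrying defined defects in DNA damage repair or cell cycle control were exposed to test compounds. Growth inhibition was scored against vehicle-treated controls.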

[15] = NCI Yeast Anticancer Drug Screen. Data for the mlh1 rad18 strain (AID 175); settings: S. cerevisiae mlh1 rad18 strain growth inhibition, stronger effect = higher value
In short: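 Growth inhibition of the yeast strain was measured after compound exposure and expressed relative to vehicle-treated controls. The strain carries defined defects in DNA damage repair.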

[16] = NCI Yeast Anticancer Drug Screen. Data for the rad18 strain (AID 177); settings: S. cerevisiae rad18 mutant growth inhibition, stronger effect = higher value
In short: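 Yeast carrying a defined DNA damage repair alteration were exposed to compounds. Growth inhibition was expressed relative to vehicle-treated controls.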

[17] = at 5.0 µM (retest, dose inferred, filed as 0.5)
[18] = at 50.0 µM (retest, dose inferred, filed as 5.0)

Measured: growth inhibition

CCOC(=O)COc1c(OC)cc(C2C3=C(COC3=O)Oc3cc4c(cc32)OCO4)cc1OC (stereo unspecified)
active: [10]; at 50.0 µM 71%
inactive: [1]; at 1.2 µM 2% | [1]; at 3.7 µM 1% | [1]; at 11.0 µM 0% | [1]; at 33.0 µM 8% | [1]; at 100.0 µM 23% | [2]; at 1.2 µM 1% | [2]; at 3.7 µM 2% | [2]; at 11.0 µM 4% | [2]; at 33.0 µM 3% | [2]; at 100.0 µM 6% | [3]; at 1.2 µM -2% | [3]; at 3.7 µM -16% | [3]; at 11.0 µM -22% | [3]; at 33.0 µM -11% | [3]; at 100.0 µM 15% | [4]; at 1.2 µM -3% | [4]; at 3.7 µM 2% | [4]; at 11.0 µM 0% | [4]; at 33.0 µM 16% | [4]; at 100.0 µM 8% | [5]; at 1.2 µM 1% | [5]; at 3.7 µM 0% | [5]; [17] -4% | [5]; at 11.0 µM 1% | [5]; at 33.0 µM 3% | [5]; [18] -1% | [5]; at 50.0 µM 2.85% | [5]; at 100.0 µM 8% | [6]; at 1.2 µM -1% | [6]; at 3.7 µM 0% | [6]; [17] -8% | [6]; at 11.0 µM -2% | [6]; at 33.0 µM 1% | [6]; [18] -4% | [6]; at 50.0 µM 26.8% | [6]; at 100.0 µM 17% | [7]; at 1.2 µM -3% | [7]; at 3.7 µM -3% | [7]; at 11.0 µM 0% | [7]; at 33.0 µM 4% | [7]; at 100.0 µM 15% | [8]; [17] -9% | [8]; [18] 19% | [8]; at 50.0 µM 14.7% | [9]; at 1.2 µM -2% | [9]; at 3.7 µM -3% | [9]; at 11.0 µM 5% | [9]; at 33.0 µM 2% | [9]; at 100.0 µM 10% | [10]; [17] -1% | [10]; [18] 29% | [11]; at 1.2 µM -4% | [11]; at 3.7 µM 0% | [11]; [17] -13% | [11]; at 11.0 µM 0% | [11]; at 33.0 µM 6% | [11]; [18] 19% | [11]; at 50.0 µM 28.2% | [11]; at 100.0 µM 13% | [12]; at 1.2 µM 0% | [12]; at 3.7 µM 0% | [12]; at 11.0 µM 1% | [12]; at 33.0 µM 3% | [12]; at 100.0 µM 12% | [13]; at 1.2 µM 1% | [13]; at 3.7 µM -1% | [13]; at 11.0 µM -1% | [13]; at 33.0 µM 2% | [13]; at 100.0 µM 12% | [14]; at 1.2 µM 0% | [14]; at 3.7 µM 2% | [14]; at 11.0 µM 1% | [14]; at 33.0 µM 9% | [14]; at 100.0 µM 28% | [15]; [17] -10% | [15]; [18] 49% | [15]; at 50.0 µM -4.55% | [16]; at 1.2 µM 0% | [16]; at 3.7 µM -2% | [16]; at 11.0 µM -11% | [16]; at 33.0 µM -2% | [16]; at 100.0 µM 3%

Cc1cc(N(CCOS(C)(=O)=O)CCOS(C)(=O)=O)ccc1C=Nc1ccc(-c2nc(Cc3ccccc3)sc2C)cc1
95% (active) and 49% (inactive): [5]; [18]
97% (active) and 46% (inactive): [6]; [18]
97% (active) and 43% (inactive): [15]; [18]
86.2% (active) and 27.1% (inactive): [10]; at 50.0 µM
78% (active) and -3% (inactive): [15]; [17]
inactive: [1]; at 1.2 µM 9% | [1]; at 3.7 µM 52% | [2]; at 1.2 µM -29% | [2]; at 3.7 µM -10% | [2]; at 11.0 µM 28% | [3]; at 1.2 µM 1% | [3]; at 3.7 µM -19% | [3]; at 11.0 µM 10% | [3]; at 33.0 µM 37% | [4]; at 1.2 µM -24% | [4]; at 3.7 µM 4% | [4]; at 11.0 µM 55% | [5]; at 1.2 µM 12% | [5]; at 3.7 µM 23% | [5]; [17] 44% and 1% | [5]; at 50.0 µM 52.9% | [6]; at 1.2 µM -26% | [6]; at 3.7 µM 4% | [6]; [17] 40% and -3% | [6]; at 50.0 µM 49.3% | [7]; at 1.2 µM 3% | [7]; at 3.7 µM 38% | [8]; [17] 23% and 3% | [8]; [18] -12% and 43% | [9]; at 1.2 µM 23% | [9]; at 3.7 µM 0% | [9]; at 11.0 µM 57% | [10]; [17] 29% and 0% | [10]; [18] -12% and 35% | [11]; at 1.2 µM -32% | [11]; at 3.7 µM -38% | [11]; [17] 16% and -2% | [11]; at 11.0 µM 25% | [11]; [18] -14% and 55% | [12]; at 1.2 µM -12% | [12]; at 3.7 µM 10% | [12]; at 11.0 µM 48% | [13]; at 1.2 µM -32% | [13]; at 3.7 µM -15% | [13]; at 11.0 µM 46% | [14]; at 1.2 µM 3% | [14]; at 3.7 µM 15% | [14]; at 11.0 µM 66% | [16]; at 1.2 µM 41%
84.2% (active) and 37% (inactive): [11]; at 50.0 µM
active: [1]; at 11.0 µM 84% | [1]; at 33.0 µM 92% | [1]; at 100.0 µM 96% | [2]; at 33.0 µM 90% | [2]; at 100.0 µM 98% | [3]; at 100.0 µM 92% | [4]; at 33.0 µM 90% | [4]; at 100.0 µM 98% | [5]; at 11.0 µM 71% | [5]; at 33.0 µM 93% | [5]; at 100.0 µM 97% | [6]; at 11.0 µM 72% | [6]; at 33.0 µM 93% | [6]; at 100.0 µM 98% | [7]; at 11.0 µM 80% | [7]; at 33.0 µM 96% | [7]; at 100.0 µM 96% | [8]; at 50.0 µM 85.5% and 85.9% | [9]; at 33.0 µM 91% | [9]; at 100.0 µM 97% | [11]; at 33.0 µM 89% | [11]; at 100.0 µM 98% | [12]; at 33.0 µM 92% | [12]; at 100.0 µM 98% | [13]; at 33.0 µM 92% | [13]; at 100.0 µM 97% | [14]; at 33.0 µM 94% | [14]; at 100.0 µM 98% | [15]; at 50.0 µM 77% | [16]; at 3.7 µM 73% | [16]; at 11.0 µM 90% | [16]; at 33.0 µM 94% | [16]; at 100.0 µM 98%

Clc1ccc2c(c1)N(CCCN1CCCC13CCCCC3)c1ccccc1S2
inactive: [1]; at 1.2 µM 1% | [1]; at 3.7 µM 3% | [1]; at 11.0 µM 2% | [1]; at 33.0 µM 1% | [1]; at 100.0 µM -7% | [2]; at 1.2 µM 1% | [2]; at 3.7 µM -3% | [2]; at 11.0 µM -5% | [2]; at 33.0 µM -5% | [2]; at 100.0 µM -7% | [3]; at 1.2 µM 0% | [3]; at 3.7 µM 3% | [3]; at 11.0 µM -2% | [3]; at 33.0 µM -3% | [3]; at 100.0 µM -7% | [4]; at 1.2 µM 2% | [4]; at 3.7 µM -1% | [4]; at 11.0 µM 3% | [4]; at 33.0 µM -2% | [4]; at 100.0 µM -2% | [5]; at 1.2 µM 4% | [5]; at 3.7 µM 10% | [5]; [17] 3% | [5]; at 11.0 µM 4% | [5]; at 33.0 µM 4% | [5]; [18] 61% | [5]; at 50.0 µM -2.15% | [5]; at 100.0 µM 2% | [6]; at 1.2 µM -3% | [6]; at 3.7 µM 3%
